We go through eleven compounds from PubChem BioAssay.

Assay [1] in a line: compound effects on lung adenocarcinoma cell viability – A549, calcein-AM fluorescence, 48 h, basal, profiling panel (AID 1162). The conditions noted are these: higher = more signal.
Assay [2] is described as follows: compound effects on differentiated 3T3-L1 adipocyte viability – cell-based, 3T3-L1 adipocytes, calcein-AM fluorescence, 48 h, basal, profiling panel (AID 1163). The following applies: 3T3-L1 adipocytes viability, higher = more signal.
The nature of assay [3]: compound effects on hepatocellular carcinoma cell viability – HepG2, calcein-AM fluorescence, 48 h, basal, profiling panel (AID 1164). The following applies: higher = more signal.
Assay [4] is described as follows: compound effects on multiple myeloma cell viability – MM1S, calcein-AM fluorescence, 48 h, basal, profiling panel (AID 1165).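 Note: viability of MM1S multiple myeloma cells under basal unstimulated conditions.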 The following applies: higher = more signal.
Assay [5] can be described thus: calcein-AM signal in unstimulated myeloma cells – cell-based, calcein-AM fluorescence, 48 h, PK04 Diversity Set, profiling panel (AID 1166).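 Note: cells grown under basal conditions without added stimulus.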 The following applies: RPMI8226 myeloma viability, higher = more signal.
Assay [6] is described as follows: JC-1 mitochondrial signal, unstimulated HepG2 cells – cell-based, JC-1 fluorescence, 24 h, 100 nL compound, profiling panel (AID 1167). The following applies: HepG2 mitochondrial potential, higher = more signal.
The nature of assay [7]: JC-1 mitochondrial signal, unstimulated adipocytes – cell-based, JC-1 fluorescence, 3T3-L1 adipocytes, 24 h, 100 nL compound, profiling panel (AID 1168). The following applies: JC-1 mitochondrial fluorescence, higher = more signal, called active from +8 up or from −8 down.
Assay [8] in a line: JC-1 mitochondrial signal, unstimulated myeloma cells – cell-based, JC-1 fluorescence, RPMI8226, 24 h, 100 nL compound, profiling panel (AID 1169). The conditions noted are these: JC-1 mitochondrial potential fluorescence, higher = more signal.
A short description of assay [9]: JC-1 mitochondrial signal, unstimulated MM1S myeloma – cell-based, JC-1 fluorescence, 24 h, 100 nL compound, profiling panel (AID 1170). The following applies: MM1S mitochondrial potential, higher = more signal.
The nature of assay [10]: resazurin metabolic signal in A549 cells – cell-based, resazurin fluorescence, 24 h, PK04 Diversity Set, profiling panel (AID 1171). The conditions noted are these: A549 viability, higher = more signal, called active from +8 up or from −8 down.

Calls of active or inactive are those of the source.
Note: test concentration not given here.

As for `CCCC[C@@H](O)C1=C(C)C[C@H]2C(=O)N(Cc3ccccc3)C(=O)[C@H]2[C@H]1CO`, the z-score in assay [1] was 0.35; in assay [2], 0.356; in assay [3], -0.0592; in assay [4], -0.0699; in [5], 1.09; in assay [6], 0.579. Further, the z-score is 0.164 (inactive) in assay [7], -0.0812 in assay [8], -0.785 in assay [9] and 0.453 (inactive) in assay [10].

As for `CCN1C(=O)[C@H]2[C@H]3[C@H](O)[C@H](O)CC(=NOCC=C(C)CCC=C(C)C)[C@H]3CC[C@H]2C1=O`, the z-score was -0.107 in [1]; 0.393 in assay [2]; -0.118 in assay [3]; 0.805 in assay [4]; 0.169 in [5]; -0.702 in assay [6]. Also, the z-score in assay [7] is 0.0735 (inactive); in [8] it was 0.568; in [9], 0.0613; in [10], -1.01 (inactive).

Take `COCCNC(=O)OCC1CCCC2(CC(OC(=O)NCCc3ccc(F)cc3)CC(CCC(=O)N[C@@H](C)C(=O)OC)O2)O1` (stereo not given in full): the z-score is 1.26 in assay [1]; -0.144 in [2]; 0.0479 in [3]; -0.491 in assay [4]; 0.253 in assay [5]; -0.198 in [6]. For the same compound, the z-score in [7] was 0.836 (inactive); in [8], -0.156; in assay [9], -1; in assay [10], 1.06 (inactive).

`C=CCC(OC(C)=O)[C@@H]1[C@@H](N(Cc2cc3ccccc3o2)C(=O)Cc2ccc(F)cc2)c2cc(OCCCO)ccc2N1C(=O)Cc1ccc(OC)cc1` (stereo not given in full): the z-score is -0.382 in [1]; 0.569 in [2]; 0.585 in assay [3]; -0.0962 in assay [4]; 0.228 in [5]; 1.16 in assay [6]. Further, the z-score in assay [7] is -0.0927 (inactive); in assay [8], 0.774; in assay [9] it was -0.208; in assay [10], 0.331 (inactive).

Turning to `C=CC[C@]1(C(=O)NCc2ccccc2)N=C(c2ccc(OCCCO)cc2)O[C@H]1c1ccccc1`, the z-score is -1.38 in assay [1]; 0.43 in assay [2]; -1.98 in assay [3]; -2.75 in assay [4]; -3.75 in assay [5]; -0.022 in [6]. In addition, the z-score is -0.18 (inactive) in [7], -1.31 in assay [8], -0.988 in [9] and 0.953 (inactive) in assay [10].

As to `Cn1c(=O)n2n(c1=O)[C@H]1[C@H](O)[C@@H]3O[C@@H]3C(=NOC[C@@H](O)COCc3ccco3)[C@H]1CC2`, the z-score was 0.981 in assay [1]; 0.323 in assay [2]; 1.41 in assay [3]; 0.287 in [4]; 0.588 in assay [5]; 1.41 in [6]. The z-score is -0.439 (inactive) in [7], -0.402 in assay [8], -0.397 in [9] and -0.195 (inactive) in assay [10].

For the compound `CCN1C(=O)[C@H]2[C@H]3[C@H](O)[C@H](O)CC(=NO[C@@H]4O[C@H](CO)[C@@H](O)[C@H](O)[C@H]4O)[C@@H]3CC[C@H]2C1=O`, the z-score in [1] was 1.05; in [2] it was 0.462; in assay [3], 0.484; in assay [4], -0.944; in assay [5] it was 0.0072; in [6], -0.608. The z-score is 0.725 (inactive) in [7], 0.14 in assay [8], -0.385 in assay [9] and -0.859 (inactive) in [10].

Consider `CC(C)C[C@@H]1NC(=O)[C@H]2C[C@@H](C(=O)O)[C@@H](c3ccc(O)cc3)N2C1=O`, for which the z-score in [1] is 0.48; in assay [2], 0.0559; in assay [3] it was 0.111; in assay [4] it was -2.7; in assay [5] it was 0.25; in assay [6], 1.27. The z-score was -0.0304 (inactive) in assay [7], 0.433 in assay [8], -0.0341 in [9] and -0.0496 (inactive) in assay [10].

With `C[C@@H]1CCC2C(=O)N(Cc3ccccc3)C[C@@H](O)CN2[C@H]1c1ccc(Br)cc1` (stereo not given in full), the z-score in assay [1] is 0.247; in assay [2], 0.13; in assay [3] it was 0.229; in assay [4], 0.314; in [5], 0.447; in assay [6], 0.687. Moreover, the z-score is 0.303 (inactive) in assay [7], -0.878 in assay [8], 1.35 in assay [9] and 0.269 (inactive) in assay [10].

For `CCOC(=O)CCN1C(=O)[C@H]2[C@H]3[C@H](O)[C@H](O)CC(=NOCc4ccccc4)[C@@H]3CC[C@H]2C1=O`, the z-score is 0.16 in [1]; 0.112 in assay [2]; -0.149 in assay [3]; -0.104 in [4]; 1.16 in [5]; -0.761 in assay [6]. Besides, the z-score in [7] is -0.522 (inactive); in assay [8], -0.043; in [9], -0.362; in assay [10], -0.0452 (inactive).

As for `C=C(CCCC)C(=O)CC[C@@H](OC(C)=O)c1cccc(OCCO)c1`, the z-score in assay [1] is -0.985; in assay [2] it was -1.33; in [3], -2.45; in assay [4], -2.53; in [5] it was -2.28; in assay [6], -0.974. Also, the z-score in assay [7] is -0.673 (inactive); in assay [8], 0.452; in assay [9], -0.238; in assay [10], -0.713 (inactive).
